Compounds without any hit were thinned out: in the full panel of roughly 83,000, 20% have a hit.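 Cells were grown in 96-well plates and exposed to the test compound at a single concentration for 48 hours; results are reported as percent growth, with values below 10 considered active.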 Values without a mark were called inactive. The source made the active and inactive calls.
What was measured:
Test in all cases: NCI-60 one-dose screen, 48 h (100 = growth as untreated, 0 = no growth, -100 = all killed)
Conditions in all cases: 10 µM
SK-MEL-2 melanoma = tested on: SK-MEL-2 melanoma
EKVX NSCLC = tested on: EKVX NSCLC
SN12C renal = tested on: SN12C renal
UO-31 renal = tested on: UO-31 renal
TK-10 renal = tested on: TK-10 renal
ACHN renal = tested on: ACHN renal
A498 renal = tested on: A498 renal
CCRF-CEM leukemia = tested on: CCRF-CEM leukemia
MOLT-4 leukemia = tested on: MOLT-4 leukemia
SR leukemia = tested on: SR leukemia
RPMI-8226 leukemia = tested on: RPMI-8226 leukemia
OVCAR-8 ovarian = tested on: OVCAR-8 ovarian
OVCAR-4 ovarian = tested on: OVCAR-4 ovarian
SK-OV-3 ovarian = tested on: SK-OV-3 ovarian
IGROV1 ovarian = tested on: IGROV1 ovarian
NCI/ADR-RES ovarian = tested on: NCI/ADR-RES ovarian
OVCAR-3 ovarian = tested on: OVCAR-3 ovarian
HS 578T breast = tested on: HS 578T breast
OVCAR-5 ovarian = tested on: OVCAR-5 ovarian

SMILES | growth (SK-MEL-2 melanoma) | growth (EKVX NSCLC) | growth (SN12C renal) | growth (UO-31 renal) | growth (TK-10 renal) | growth (ACHN renal) | growth (A498 renal) | growth (CCRF-CEM leukemia) | growth (MOLT-4 leukemia) | growth (SR leukemia) | growth (RPMI-8226 leukemia) | growth (OVCAR-8 ovarian) | growth (OVCAR-4 ovarian) | growth (SK-OV-3 ovarian) | growth (IGROV1 ovarian) | growth (NCI/ADR-RES ovarian) | growth (OVCAR-3 ovarian) | growth (HS 578T breast) | growth (OVCAR-5 ovarian)
CN(C)CCOc1cccc(NC2=C(Cl)C(=O)C(Nc3cccc(OCCN(C)C)c3)=C(Cl)C2=O)c1 | -73.8% (active) | -92.3% (active) | -76.3% (active) | -100% (active) | -100% (active) | -100% (active) | 77.1% | -26.6% (active) | -38.5% (active) | -18.2% (active) | -46.9% (active) | -94.9% (active) | -100% (active) | 94.9% | -76.6% (active) | 57.2% | – | – | –
CN(C)CCOc1ccccc1NC1=C(Cl)C(=O)C(Nc2ccccc2OCCN(C)C)=C(Cl)C1=O | 82.9% | 16% | -69.9% (active) | 38.4% | 85.4% | -84.1% (active) | 107% | 4.28% (active) | -32.4% (active) | 19% | 82.7% | 26.6% | -99% (active) | 119% | 10.5% | 92.8% | -96% (active) | 98.4% | –
CN(C)CCCOc1ccc(NC2=C(Cl)C(=O)C(Nc3ccc(OCCCN(C)C)cc3)=C(Cl)C2=O)cc1 | -40.2% (active) | -89% (active) | -91.6% (active) | -99% (active) | -98.7% (active) | -94.1% (active) | -49% (active) | -31.2% (active) | -23.4% (active) | -1.57% (active) | -44.1% (active) | -68.3% (active) | -98.9% (active) | 24.4% | -68.2% (active) | 8.96% (active) | -98.3% (active) | -0.291% (active) | -60.6% (active)
O=C(COc1cccc(/C=C2\CSc3ccccc3C2=O)c1)c1ccc(Cl)cc1 | -71.6% (active) | 68.1% | -6.61% (active) | -79% (active) | -4.52% (active) | -65.6% (active) | 54% | -51.6% (active) | -67.3% (active) | -60.7% (active) | -64.5% (active) | -4.69% (active) | 80.9% | 104% | – | 7.16% (active) | 57.5% | -25.5% (active) | 19.5%
COc1cc2c(cc1NC(=O)C(F)(F)F)-c1ccc(NC(=O)C(F)(F)F)cc1C2 | 105% | 104% | 86.8% | 102% | 94.8% | 62.9% | 97.7% | 97.6% | 105% | 107% | 103% | 96.8% | – | 54.7% | 103% | 93.3% | 108% | 77.8% | 99%
S=C(NCc1ccccc1)NCc1ccccc1 | 97.9% | 102% | 96.3% | 87.1% | 83.2% | 105% | 80% | 95.9% | 94.9% | 98.4% | 100% | 94.7% | 102% | 99.2% | 97.4% | 99.5% | 98.5% | 96.1% | 108%
CN(C)CCN(Cc1ccccc1)c1ccc2ccccc2n1 | 103% | 109% | 93.8% | 76.2% | 93.1% | 95.8% | 119% | 88.6% | 104% | 98.6% | 89.5% | 102% | 97.4% | 97.2% | 95.1% | 94.2% | 103% | 92.4% | –
CCN(CC)CCCOc1cccc2c1C(=O)c1cccc(OCCCN(CC)CC)c1C2=O | 42.1% | 54.5% | 31.2% | 16% | 38.8% | 22.7% | 46.4% | 25% | 4.98% (active) | – | 18.6% | 28.1% | 32.9% | 41.5% | 25.8% | 35.3% | 35% | 58.4% | 55.8%
CCOC(=O)CC(S(=O)(=O)c1ccccc1)S(=O)(=O)c1ccccc1 | 97.4% | 113% | 95.7% | 72.4% | 56.4% | 63.6% | 115% | 62.7% | 87.1% | 89.1% | 97.4% | 103% | 94% | 112% | 107% | 104% | 63.1% | 105% | 109%
